In PubChem BioAssay AID1220 (Sanford-Burnham Center for Chemical Genomics, 2008):
Screen size: about 190,000 compounds; about 1,300 (0.68%) were called active. The sample holds actives, similar compounds and a random draw of the others, so the mix is not that of the screen. Rule as the data show it: active = inhibition above about 50%; inactive = the rest.

target: Mannose-6-phosphate isomerase (Homo sapiens) (UniProt P34949); assay: MPI inhibition at elevated mannose 6-phosphate – biochemical, fluorescence intensity, high mannose 6-phosphate, primary screen (AID 1220); conditions: recombinant PMI enzyme, coupled fluorescence intensity; at 20 µM; active compounds read high
Sequence (P34949 whole entry, looked up): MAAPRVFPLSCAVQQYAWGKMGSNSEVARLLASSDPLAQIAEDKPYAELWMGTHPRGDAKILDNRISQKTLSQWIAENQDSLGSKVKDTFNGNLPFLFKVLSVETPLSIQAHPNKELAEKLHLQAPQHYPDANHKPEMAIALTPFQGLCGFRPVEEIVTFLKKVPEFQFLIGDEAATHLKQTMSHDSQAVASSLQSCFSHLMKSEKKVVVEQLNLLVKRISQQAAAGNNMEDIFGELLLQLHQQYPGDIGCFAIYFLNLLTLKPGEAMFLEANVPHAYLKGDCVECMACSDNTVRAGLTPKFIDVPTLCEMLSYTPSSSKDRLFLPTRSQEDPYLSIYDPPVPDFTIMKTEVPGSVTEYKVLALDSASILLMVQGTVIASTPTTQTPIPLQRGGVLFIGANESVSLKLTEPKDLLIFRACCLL

inhibition, inactive:
CCN(Cc1ccccc1)C(=O)CSc1nc(C)cc(C)c1C#N 5.3%
CCOC(=O)N1CCC(NS(=O)(=O)c2ccc3c(c2)oc(=O)n3C)CC1 12.9%
COC(=O)c1ccc(CSc2cc(C)c3cc(C)cc(C)c3n2)o1 -4.5%
CCOc1cc(N2CCOCC2)c(OCC)cc1NC(=O)c1ccc(OC(C)C)cc1 19.1%
Cc1cc(C)c(C(=O)/C=C/C=C/c2ccccc2)c(=O)[nH]1 22.8%
NNC(=O)COc1ccccc1[N+](=O)[O-] 4.8%
O=C(CN1CCCCCC1)Nc1ccc(F)c(F)c1 -9.6%
CN(C(=O)CSc1nnc(-c2ccc(F)cc2)c2ccccc12)C1CCS(=O)(=O)C1 (stereo unspecified) -14.8%
O=C(O)COc1ccc(/C=N/NC(=O)C2CCCN2S(=O)(=O)c2ccc(Cl)cc2)cc1 (stereo unspecified) -3.5%
CCOc1ccc(Br)cc1/C=N/O 16.4%
CCOC(=O)/C(C#N)=C1/C=CN(Cc2ccccc2)C=N1 1.1%
CC(C)c1cccc(C(C)C)c1NC(=O)COC(=O)c1ccc(OCC(=O)Nc2cccc(C(F)(F)F)c2)cc1 10.7%
CCCCCC(=O)Nc1cc2[nH]c(=O)cc(COC)c2cc1C -2.7%
CCOC(=O)c1c(-c2cccc([N+](=O)[O-])c2)csc1NC(=O)C1CCCCC1 24%
CCN(CC)c1ccc(/C=N/Nc2ccccc2)c(O)c1 -21.9%
COC(=O)c1sccc1NC(=S)Nc1cc(OC)ccc1OC 41.2%
O=C(COc1ccccc1)Nc1ccc(CSc2ccccc2)cc1 2.7%
CC(Sc1nc(NCc2ccccc2)nc(N2CCOCC2)n1)C(=O)Nc1ccccc1 (stereo unspecified) 12.4%
CCOC(=O)c1ccc(NC(=S)NC2CCCC2)cc1 -1.3%
N#Cc1ccccc1S(=O)(=O)N1CCN(CC(O)c2ccccc2)CC1 (stereo unspecified) -12.7%
CCOc1cc(NC(=S)NCCOC)c(OCC)cc1NC(=O)c1ccco1 22.6%
O=C1OCCC1Sc1nc2ccccc2c(=O)n1Cc1ccccc1 (stereo unspecified) -1.6%
Cc1ccc(NC(=O)C(Nc2ccccc2)c2ccccc2)cc1 (stereo unspecified) 1.5%
CC(=O)N1CC=C2C(C#N)=C(N)C(C#N)(C#N)C(CCc3ccccc3)C2C1 (stereo unspecified) 14%
COc1ccc(/C=N\NC(=O)c2cccc(Br)c2)c(OC)c1 3%
COc1ccc(S(=O)(=O)N2CCN(CC(=O)Nc3ccc(F)c(F)c3)CC2)cc1 -16.5%
Oc1ccccc1C1=NCCNC(C(F)(F)F)=C1 -3.4%
Cc1ccc(-c2csc(/C(C#N)=C/Nc3ccccc3SC(F)(F)F)n2)cc1 -3.6%
CC(C)c1ccc(CNC(=O)C(=O)Nc2nccs2)cc1 -3.8%
Cc1cc(N2CCN(C)CC2)nc2ccc(NC(=S)NCCN3CCc4ccccc4C3)cc12 -3.7%
CC1CCN(S(=O)(=O)c2cccc(C(=O)NCc3ccco3)c2)CC1 -3.8%
O=C(C1=C[C@H](c2csc3ccccc23)C[C@H](OCCCCO)O1)N1CCOCC1 9.5%
Cc1cc(N=Cc2cc(Br)ccc2O)no1 -9.4%
Cc1cc(NC(=O)COc2cccc(C)c2C)no1 4.6%
COc1ccc(/C=N/NS(C)(=O)=O)c(OC)c1 8.2%
C=CCSc1nnc(NC(=O)CSc2nc3ccccc3[nH]2)s1 4.3%
Cc1cccc(C(=O)NCCc2nnc(SCC(=O)Nc3nc(C)cs3)n2C)c1 4%
CC(C)Cc1nnc(NC(=O)CSc2nc(N)cc(=O)[nH]2)s1 -6.4%
CCOC(=O)N1CCN(C(=O)Nc2ccc3nc(-c4ccccn4)c(-c4ccccn4)nc3c2)CC1 25.7%
CCn1c(SCc2nc3sc(C(=O)O)c(C)c3c(=O)[nH]2)nnc1-c1ccc(Cl)cc1 -1%
Cc1cc(C)c(NC(=O)CS)c(Cl)c1 -11.6%
CSc1ccccc1NC(=O)c1onc(C)c1Cl -2.4%
CC1(c2ccccc2)CC2CC(c3ccccc3)N1O2 (stereo unspecified) -7.9%
CCCn1c(SCC(=O)C(C)(C)C)nc2ccccc21 -8.2%
CCN1C(=O)c2cccc3c(S(=O)(=O)NCc4ccccn4)ccc1c23 -3.8%
O=C(N/N=C/c1ccc(Br)o1)c1ccc2c(c1)OCCO2 0%
Cc1ccc(/C=C2\C(=O)Nc3ccccc32)o1 6.8%
CC1=C(C)/C(=N/OC(=O)c2cccc([N+](=O)[O-])c2)C=CC1=O 13.4%
Oc1ccc(/C=N/Nc2nc(N3CCCC3)nc(N3CCCC3)n2)cc1O 27%
CCN(C(=O)CSc1nnc(-c2ccncc2)n1-c1ccccc1)C1CCS(=O)(=O)C1 (stereo unspecified) -2.5%
O=C(NC1CC1)C1=C[C@H](C2CC2)C[C@H](OCCCCO)O1 0.3%
Nc1nc2c(s1)COc1ccccc1-2 11.1%
Cc1ccc2cc(C=O)c(Cl)nc2c1 39.8%
COc1ccc(N2CCN(CCC3Oc4cc([N+](=O)[O-])ccc4NC3=O)CC2)cc1 (stereo unspecified) 38.8%
CSc1nc2ccccc2n1CC(=O)Nc1cc(C(F)(F)F)ccc1N1CCOCC1 -1.6%
COc1ccc2c(c1)C1=NN(/C(C)=C/C(C)=O)C(c3cccc(F)c3)C1CC2 (stereo unspecified) 44.9%
CCNCc1ccc(OCc2ccccc2F)c(OC)c1 -4.4%
N#CC1=C(N)SC(N)=C(C#N)C1c1c(Cl)cccc1Cl 6%
COc1ccc(-c2nc(NC(=O)Cn3c(=O)oc4ccccc43)sc2C)cc1 16.1%
COc1ccccc1N1CSC2=C(C#N)C(c3ccc(SC)cc3)CC(=O)N2C1 (stereo unspecified) 7.1%
COc1ccc(CC(=O)Nc2ccc(OC)c(NC(=O)c3ccco3)c2)cc1 11.2%
O=C(C1=C[C@@H](c2coc3ccccc3c2=O)C[C@@H](OCc2ccc(CO)cc2)O1)N1CCOCC1 -6.8%
COCCN1CCCC(CNCc2cn(C)nc2-c2ccc(Oc3ccccc3)cc2)C1 (stereo unspecified) 10.6%
CCn1ncc([C@@H]2C[C@H]3CN(Cc4ccccc4C)C(=O)[C@]34CCCN24)c1C 25.8%
COC(=O)c1cccc(NC(=S)N2CCN(c3ccccc3F)CC2)c1 4.7%
CC(=O)c1cc2c(cc1NC(=O)CN1CCN(c3ccc(F)cc3)CC1)OCO2 5.5%
COC(=O)N/N=C/c1cn(Cc2ccccc2Cl)c2ccccc12 16.8%
Nc1ccc(C2=Nc3cccc4cccc(c34)N2)cc1 23.6%
CCOC(=O)C(C#N)C(Cc1ccccc1)c1ccco1 (stereo unspecified) 5.7%
CCOc1cc(NC(=S)NCC2CCCO2)c(OCC)cc1NC(=O)c1ccc(OC)cc1 (stereo unspecified) 35%
COc1ccc(N2CC(O)=C(c3nc(-c4ccc(F)cc4)cs3)C2=N)cc1Cl -5.1%
Nc1c(C(=O)NCc2ccccc2)c2nc3ccccc3nc2n1CCCN1CCOCC1 49%
O=C(O)C/C=C(\NC(=O)OCc1ccccc1)C(=O)OCc1ccccc1 -163%
COC(=O)C1C(=O)c2c([nH]c(C(=O)OC3CCCC3C)c2C)CC1C (stereo unspecified) 12.3%
O=C(O)Cc1cn(Cc2ccc(F)cc2)c2ccccc12 -9.7%
NC(=O)Nn1c(CCC(=O)O)ccc1-c1ccc(Br)cc1 -6.3%
CCOc1ccccc1NS(=O)(=O)c1cn(C)nc1C -10.4%
CC(NC(=O)Cc1ccccc1)c1nc2ccccc2[nH]1 (stereo unspecified) -7.3%
Cc1ccc(/C(C#N)=C\c2ccc(N3CCOCC3)o2)cc1 14.1%
CSc1ccccc1NC(=O)CN(C)CC(=O)Nc1ccccc1F -13.9%
COC(=O)c1cn(CC(=O)NC2CCCCCC2)c2ccccc12 4.4%
COc1ccc(OC)c(-c2nc3cc4ccccc4cc3nc2-c2ccccc2)c1 10.1%
O=C(O)CSCC(=O)Nc1ccc(Cl)cc1C(F)(F)F -0.6%
COc1ccc(NC(=O)CCCN2C(=O)/C(=C\c3ccco3)SC2=S)cc1 13.4%
CC(C)Cn1c(N)c(C(=O)NCCN2CCOCC2)c2nc3ccccc3nc21 20.7%
O=c1ccnc(NCCc2ccccc2)[nH]1 -1.8%
Cc1ccc(N/N=C/c2c(C)c(C#N)c(=O)n(C)c2O)cc1C 23.3%
Cn1c(=O)n(Cc2ccc(Cl)cc2)c(=O)c2c1nc1n2CCN1Cc1ccco1 7.4%
O=[N+]([O-])c1ccc(O)c(N=Cc2sc3ccccc3c2O)c1 25.4%
Clc1ccc(-c2ccc(C=Nc3ccc(N4CCOCC4)cc3)o2)c(Cl)c1 47.6%

inhibition, active:
CCN(CC)c1ccc(/C=N/N=C(N)N)c(O)c1 64%
COc1cccc(C=NCC(C)N=Cc2cccc(OC)c2O)c1O (stereo unspecified) 52.3%
CC1CCN(C(C(=O)NC2CCCCC2)c2cc3c(cc2[N+](=O)[O-])OCO3)CC1 (stereo unspecified) 61.1%
CCOC(=O)c1cc(CC)sc1/N=C/c1c(O)ccc2ccccc12 60.7%
CCCN1C(=O)S/C(=C\c2ccc(N3CCOCC3)o2)C1=O 52.4%
Nc1ccc2c(c1)-c1ccccc1S(=O)(=O)N2 52.3%
CNS(=O)(=O)c1ccc(NC(=S)Nc2ccc3c(c2)OCO3)cc1 55.7%
Cc1cc(O)ccc1N=Cc1c(C(F)(F)F)[nH][nH]c1=O 62.2%
CCn1cc(S(=O)(=O)CC(=O)Nc2ccc3c(c2)OCCO3)c2ccccc21 53.3%
CCOc1cc(N2CCOCC2)c(OCC)cc1NC(=O)Cc1ccc(OC)c(OC)c1 53.1%
Cc1cc(C)c(O)c(N)c1 61.3%
CCCc1[nH]n(-c2nc3ccccc3s2)c(=O)c1C=NCC1CCCO1 (stereo unspecified) 51%
COc1ccc2nc3ccccc3nc2c1NC(=O)c1ccccc1Cl 51.5%
CC(=O)c1ccc(N2CCN(C(=O)c3ccc(Br)cc3)CC2)c(F)c1 55.1%
Cc1cc(C(=O)COc2cccnc2[N+](=O)[O-])c(C)n1Cc1ccco1 59.5%
CCOc1ccc(N/C(C)=C\C(=O)c2ccc3c(c2)OCCO3)cc1 61.4%
